As usually defined, the AC50 is the concentration giving half of the maximal activity seen.

Values joined by “and” are separate entries in the source; they are usually repeats but may differ in a detail not shown here. Equal values may be shown once. More than one record can exist for a structure, and the calls need not agree. Active and inactive are the calls of the source. The calls were made as follows: active = hit-call score of the fitted dose curve at least 0.9, where 1 is the maximum; inactive = score below 0.9.

A short description of the experiment: BSK_IMphg_SRB.Mphg: Macrophage Viability Assessment in the BioMAP Diversity Plus: IMphg Assay (AID 2284295). As to conditions: primary human endothelial cells with macrophages. The procedure: BSK_IMphg is a cell-based, multiplexed-readout assay that uses venular endothelial cells and macrophages, a human vascular primary cell, with measurements taken at 24 hours after chemical dosing in a microplate: 96-well plate.BSK_IMphg_SRB.Mphg is an assay component measured in the BSK_IMphg assay. It measures […] related to cell death using Sulforhodamine staining technology.Data from the assay component BSK_IMphg_SRB.Mphg was analyzed at the endpoint, BSK_IMphg_SRB.Mphg, in the positive analysis fitting direction relative to DMSO as the negative control and baseline of activity. Using a type of viability reporter, gain or loss-of-signal activity can be used to understand protein changes. To generalize the intended target to other relatable targets, this assay endpoint is annotated to the 'cell morphology' intended target family, where the subfamily is 'cell conformation'.
The levels of cell surface (or secreted, indicated by the prefix "s") biomarker endpoints were measured by ELISA. Overt cytotoxicity to cells in confluent adherent cultures (all systems other than the BT system) was assessed by measuring total protein levels using sulforhodamine B (SRB) staining in parallel cultures at the time of biomarker measurements, indicated as SRB endpoints. For proliferation assays for adherent cell types, individual cell types are cultured at sub-confluence and relative cell numbers quantified by SRB staining at time points optimized for each system (48 h: 3C and CASM3C systems; 72 h: BT and HDF3CGF systems; 96 h: SAg system). SRB was performed by staining cells with 0.1% SRB after fixation with 10% TCA and reading wells at 560 nm.Viability and proliferation of PBMC (T cells) was quantified by Alamar Blue reduction for the SAg and BT systems. For PBMC viability (referred to as PBMC Cytotoxicity within the assay endpoint names), cells were plated (75,000/well in a 96-well plate) and then chemical samples added for 1 h before addition of activators, SEB and TSST-1 (20 ng/mL final concentration each). Cells were incubated for 90 h. Then, Alamar Blue (20 uL/well) (Invitrogen, Cat DAL1100) was added for 6 h, and the plates were read with a fluorescence microplate reader at 546/580 nm (excitation/emission). For PBMC proliferation, cells were plated and activated as above but incubated for only 16 h prior to addition of Alamar Blue. Plates were read after 6 h.
Consider `CN(Cc1cnc2nc(N)nc(N)c2n1)c1ccc(C(=O)N[C@@H](CCC(=O)O)C(=O)O)cc1`, for which the result was inactive and the AC50 was 3.26 µM (active).

In the case of `O=S(=O)(O)C(F)(F)C(F)(F)C(F)(F)C(F)(F)C(F)(F)C(F)(F)C(F)(F)C(F)(F)C(F)(F)C(F)(F)F`, the AC50 was 0.668 µM (active) and the result was inactive.

With `O=C(O)CCC(F)(F)C(F)(F)C(F)(F)C(F)(F)C(F)(F)F`, the result was inactive.

Regarding `O=P(O)(O)CCC(F)(F)C(F)(F)C(F)(F)C(F)(F)C(F)(F)C(F)(F)C(F)(F)C(F)(F)F`, the result was inactive.

For `OCC(F)(F)C(F)(F)C(F)(F)C(F)(F)C(F)(F)C(F)(F)C(F)(F)C(F)(F)C(F)(F)C(F)(F)C(F)(F)F`, the AC50 was 550 nM (active) and 521 nM (active).

In the case of `O=C(O)C(F)(F)OC(F)(F)C(F)(F)OC(F)(F)C(F)(F)OC(F)(F)C(F)(F)C(F)(F)C(F)(F)F`, the AC50 was 42.9 µM (active) and 45.1 µM (active).

As to `O=P(O)(O)CCC(F)(F)C(F)(F)C(F)(F)C(F)(F)C(F)(F)C(F)(F)F`, the result was inactive.

As for `O=C(O)CCC(F)(F)C(F)(F)C(F)(F)C(F)(F)C(F)(F)C(F)(F)F`, the outcome was inactive.

With `O=C(CC(=O)C(F)(F)C(F)(F)C(F)(F)F)c1cccs1`, the AC50 was 43.1 µM (active) and 42.7 µM (active).

Take `C=CC(=O)OCCC(F)(F)C(F)(F)C(F)(F)C(F)(F)C(F)(F)C(F)(F)C(F)(F)C(F)(F)F`: the result was inactive.

Regarding `CN(CCO)S(=O)(=O)C(F)(F)C(F)(F)C(F)(F)C(F)(F)C(F)(F)C(F)(F)C(F)(F)C(F)(F)F`, the outcome was inactive.

The values are drawn from PubChem BioAssay (EPA / NIEHS).
